# Laboratory results taken from PubChem BioAssay (NCI).
# Compounds without any hit were thinned out: in the full panel of roughly 83,000, 20% have a hit.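 Percent growth is the endpoint: 0 to 100 indicates growth inhibition (40 means 60% inhibition), 0 means no net growth, and negative values indicate cell death.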 Values without a mark were called inactive. Calls of active or inactive are those of the source. Rule for the calls: active = growth percent below 10; inactive = the rest.
# Legend:
# Experiment in all cases: NCI-60 one-dose screen, 48 h (100 = growth as untreated, 0 = no growth, -100 = all killed)
# Details in all cases: 10 µM unless noted
# [1] = system: HCT-15 colon
# [2] = system: HT29 colon
# [3] = system: SNB-75 CNS
# [4] = system: SNB-19 CNS
# [5] = system: U251 CNS
# [6] = system: PC-3 prostate
# [7] = system: SK-MEL-5 melanoma
# [8] = system: UACC-62 melanoma
# [9] = system: LOX IMVI melanoma
# [10] = system: SK-MEL-28 melanoma
# [11] = system: SK-MEL-2 melanoma
# [12] = system: SN12C renal
# [13] = system: UO-31 renal
# [14] = system: TK-10 renal
# [15] = system: ACHN renal
# [16] = system: CAKI-1 renal
# [17] = system: A498 renal
# [18] = system: MOLT-4 leukemia
# [19] = system: CCRF-CEM leukemia
# [20] = system: EKVX NSCLC
SMILES,growth [1],growth [2],growth [3],growth [4],growth [5],growth [6],growth [7],growth [8],growth [9],growth [10],growth [11],growth [12],growth [13],growth [14],growth [15],growth [16],growth [17],growth [18],growth [19],growth [20]
CCOC(=O)C(CCCCC(NC(C)=O)(C(=O)OCC)C(=O)OCC)(NC(C)=O)C(=O)OCC,106%,100%,95.3%,110%,104%,101%,104%,99.5%,98.3%,97%,95.9%,101%,87.3%,97.9%,104%,104%,115%,109%,–,–
CN1C(=O)N(C)C2C1NN=c1s/c(=C\c3ccc(Br)cc3)c(=O)n12 (centres undefined),22.8%,10.7%,11.4%,34.9%,29.3%,18.3%,14%,27.9%,35.8%,71.1%,52.7%,50.2%,53.4%,60.4%,–,38.6%,20.2%,40.3%,10.3%,–
O=C1CCCN1C1CCN2CCCc3cccc1c32 (centres undefined),102%,94.4%,105%,100%,103%,91.3%,110%,93.6%,101%,115%,102%,104%,81.3%,103%,106%,105%,99.2%,78.9%,–,–
CCCCCCCCCCCCNC(=O)N[C@H](C(=O)N[C@H]1/C=C/CCNC(=O)/C=C/[C@H](C)NC1=O)C(C)C,27.9%,11.8%,-94.9% (active),-25.8% (active),-95.3% (active),-24% (active),-100% (active),-88.8% (active),-89.2% (active),-70.2% (active),–,-42.4% (active),36.7%,8.32% (active),16.6%,35.8%,-55.3% (active),–,-5.12% (active),25%
COc1cc([N+](=O)[O-])cc(OC)c1OC,107%,96%,92.2%,114%,106%,94.9%,113%,101%,100%,104%,114%,101%,86.5%,106%,–,89.5%,79.9%,103%,105%,–
Cn1cnc([N+](=O)[O-])c1S(=O)(=O)Oc1cccc2ccccc12,1.87% (active),10.9%,83.2%,98.8%,57.6%,57.4%,93%,80.7%,-45.1% (active),85.1%,–,79.2%,-31% (active),96.3%,4.28% (active),-20.9% (active),97.6%,32.8%,-1.53% (active),97.1%
COc1ccc(-c2ccc(-c3ccc(C(=N)N)s3)s2)cc1,-73.7% (active),-81.9% (active),-84.2% (active),-61.9% (active),-70.3% (active),-92.8% (active),-97.8% (active),-91% (active),-74.7% (active),-75.5% (active),-78.4% (active),-51.8% (active),-71.4% (active),-90.7% (active),-92.8% (active),-82.8% (active),-73.9% (active),-56.2% (active),–,–
CN(C)c1ccc(C2(Cl)c3ccccc3N(C)c3ccccc32)cc1,64.5%,12.1%,71.2%,45.5%,1.47% (active),7.45% (active),79.9%,35.2%,27.6%,52.4%,61.2%,19.1%,71.8%,64.3%,55.6%,81.2%,77.2%,49.7%,27.7%,–
CSc1ccc(/C=C2\C=C(CC(=O)NCc3ccc(C(=O)c4ccccc4)cc3)c3cc(F)ccc32)cc1,5.88% (active),-15.1% (active),-18.4% (active),18.2%,-2.89% (active),12.4%,-51.4% (active),3.75% (active),5.66% (active),18.2%,–,9.57% (active),26.6%,13.8%,2.09% (active),7.79% (active),-10.5% (active),–,11.5%,25.5%
